Among the targets are ABHD8; ACTL6A; ADAD1; ADAM18; ADAP1; ADCYAP1; ADAM19; ADRB1; AHCY; AHDC1.
What all share (experiment): pooled miR-30 sensor sort-seq; sequence = guide strand
Holding throughout (conditions): shRNA
Also: reference of the scale not given here.

TAGCGCTTGAAGATTGCTCGCA returned a sensor-assay potency score (higher = more potent) with ABHD8 of 0.247.
Still for that read-out and setting: then TTTAACAGCTGCTTCTCCTTGG, with 0.506.
In the assay with ACTL6A, TCCTTCTTCATATTCTTGCTTG came in with a sensor-assay potency score (higher = more potent) of -0.909.
On the same count and under the same terms, the value for TTTATCGCCATCTATTTCCATT was -1.13.
Sequence TTTAGGACAGTAAACAGTCAGA gave a sensor-assay potency score (higher = more potent) with ADAD1 of -1.
As to TATGACTGTAATTTACTGCTAA, in the assay with ADAM18, the sensor-assay potency score (higher = more potent) was determined as 0.177.
On the same count and under the same terms, then TTGATGTACAACATGGTCCAGA, with -0.506.
Same read-out and setting: then TATGTGGCTGAACACAAGCTAA, with -1.54.
On to TAGGGCTCCTGCTTCTCCGGGT, for which the sensor-assay potency score (higher = more potent) in the assay with ADAP1 came to 0.35.
For the sequence TTGATTTTTCCATCATAGCAGG, the sensor-assay potency score (higher = more potent) with ADAD1 is -0.926.
Sequence ATTTCTGTTGAAATACTTCAGA returned a sensor-assay potency score (higher = more potent) with ADAP1 of -1.12.
For TCAACTTACATTTAGCTTCTTG, the sensor-assay potency score (higher = more potent) with ADAD1 is -0.0304.
The sequence TATAACAGTCAATTTGAACTGG showed a sensor-assay potency score (higher = more potent) in the assay with ADAM18 of 0.382.
With TAGTTATCGTCTTTGTCGCTGG, the sensor-assay potency score (higher = more potent) with ADAD1 is -0.46.
In the assay with ADAM18, TTTGACTTAATCTTCCGTGGAA displayed a sensor-assay potency score (higher = more potent) of 0.749.
TTCTGTCAGCACAAACTTCCGG: the sensor-assay potency score (higher = more potent) in the assay with ADAP1 is -0.508.
With TAAGAAGAGACCTTCTTGCTGT, the sensor-assay potency score (higher = more potent) with ADAD1 was 0.614.
In turn, TTATACTCTGCATTCTCTCTGT registered a sensor-assay potency score (higher = more potent) with ADAM18 of 0.461.
In the case of TCATTTGACTTAATCTTCCGTG, the sensor-assay potency score (higher = more potent) with ADAM18 worked out at 0.722.
In the assay with ADAM18, TTCATTATATGTATAAACCAAA returned a sensor-assay potency score (higher = more potent) of -1.38.
As for TTAGTTGATTAAATCTTTCTTT, the sensor-assay potency score (higher = more potent) with ADAD1 is 0.397.
The sequence TCTTTGAAGTACATGAGCCTGC gave a sensor-assay potency score (higher = more potent) in the assay with ADAP1 of 0.0128.
For TATTCCTTCAGAACCTTCGTGG, the sensor-assay potency score (higher = more potent) in the assay with ADAM18 stood at 0.508.
As to TCGTTCTGTCAGCACAAACTTC, in the assay with ADAP1, the sensor-assay potency score (higher = more potent) is -1.49.
The same measure, in the same setting: the value for TTGAAGTACATGAGCCTGCGGT was -0.124.
In the case of TTGGATAGAACACACGAGCGAT, the sensor-assay potency score (higher = more potent) in the assay with ADCYAP1 is -0.826.
Sequence TTCTGTTGAAATACTTCAGAGC yielded a sensor-assay potency score (higher = more potent) in the assay with ADAP1 of -0.664.
TAAACTAATATGAGGTCTGTTG displayed a sensor-assay potency score (higher = more potent) with ADAD1 of -1.14.
As to TTCACCTTGCTGACCTGGGGGA, in the assay with ADAP1, the sensor-assay potency score (higher = more potent) was -0.267.
For TTGACTAAGTAAAACATTGGAA, the sensor-assay potency score (higher = more potent) in the assay with ADAD1 was -0.221.
In the assay with ADAM18, TTGAACTGGGTAAACATAGTGT displayed a sensor-assay potency score (higher = more potent) of -0.273.
In the assay with ADAD1, TTATTCTATTAACACCATCTTT showed a sensor-assay potency score (higher = more potent) of -0.934.
TAAACCGACTTAACATTGCAGC gave a sensor-assay potency score (higher = more potent) with ADAD1 of -0.535.
TAGATGAAGATGTTACGGGTGC yielded a sensor-assay potency score (higher = more potent) with ADAP1 of -0.0419.
In the case of TTTGTTTCCGGTAGCGGCTGTA, the sensor-assay potency score (higher = more potent) with ADCYAP1 is -0.47.
As for TAACAGTCAATTTGAACTGGGT, in the assay with ADAM18, the sensor-assay potency score (higher = more potent) amounted to 0.214.
On to TTGCTGTAACAACAGCATGAGT, for which the sensor-assay potency score (higher = more potent) with ADAD1 was -1.53.
As to TCTGTCAGCACAAACTTCCGGC, the sensor-assay potency score (higher = more potent) in the assay with ADAP1 was 0.0597.
In the assay with ADAD1, TATAGCTACAACCTCATGTTGT returned a sensor-assay potency score (higher = more potent) of 0.156.
Turning to TGAAATACTTCAGAGCACCCTC, the sensor-assay potency score (higher = more potent) in the assay with ADAP1 is -0.32.
Regarding TTTTCCGTGAACAATCTCCCAA, the sensor-assay potency score (higher = more potent) in the assay with ADAM19 was -0.446.
For TTCCTCTGGCCTGATCCCGGGG, the sensor-assay potency score (higher = more potent) with ADCYAP1 is -1.18.
TTATATGCTCAAATCTTGCTGA showed a sensor-assay potency score (higher = more potent) with ADAM18 of -0.162.
As to AAACAGAAACTTGCGGTCGGGC, the sensor-assay potency score (higher = more potent) in the assay with ADAP1 was -0.903.
With TTTCCGTGAACAATCTCCCAAA, in the assay with ADAM19, the sensor-assay potency score (higher = more potent) was -0.808.
For TCTTCTTCACCTGCTTCTGGGC, the sensor-assay potency score (higher = more potent) in the assay with ADRB1 was -0.965.
Still for that read-out and setting: the value for TCCACTGCTGAGACAGCGGCTC was -1.08.
TAACAGTCTATTCTAACCCCTG: the sensor-assay potency score (higher = more potent) in the assay with AHCY was -0.522.
Still for that read-out and setting: the value for TTACTCATCACGAAGCTGGGGT was 0.777.
On to TTGTATGTGGTCTTGTTCCGCC, for which the sensor-assay potency score (higher = more potent) in the assay with AHDC1 was -0.176.
Regarding TTGCTTCTCAGTTAGCTTGGTC, the sensor-assay potency score (higher = more potent) in the assay with AHCY was -0.044.
As for TCTTTTAACATTATAGGCCAAA, the sensor-assay potency score (higher = more potent) with AHCY was -1.21.
For the sequence ATGATGTCAATACAGCCTGTGG, the sensor-assay potency score (higher = more potent) in the assay with AHCY is -1.59.
On the same count and under the same terms, then TTCATCTGCTCAAAGTGCCGGC, with -0.375.
Same read-out and setting: the value for TTGGTGTGGATGAGGTTGGTGA was -1.01; that for AAACTTGCTCTTGGTGACGGAG was -1.03.
Sequence TAGCTTGCTGCTCGTCCTGGTG showed a sensor-assay potency score (higher = more potent) with AHDC1 of -0.838.
For TCATCTTGTAGAGGTTGTGGAC, the sensor-assay potency score (higher = more potent) in the assay with AHCY is -0.726.
Sequence TATAAGTCCACAGACCAGGTGA had a sensor-assay potency score (higher = more potent) with AHCY of 0.25.
Same read-out and setting: the value for TCGGCCAGCAGGATGATGCGGC was -0.886.

Values taken from the OligoGym collection.
